“And” between values parts separate entries of the source, which are not always exact repeats. Identical values can stand only once. Results filed as inconclusive are left out. Where a call stands in place of a potency, no number is given. Some compounds were tested as several samples or in several runs, with calls that do not always agree. The source made the active and inactive calls. Calls follow the shape of the dose curve; as a rule, active = well fitted inhibition curve with a large enough effect; inconclusive = small, poorly fitted or top-dose-only effect; inactive = flat fitted curve, though single readings scatter.
What follows are compounds tested on DFO2036 (assay: qHTS profiling for inhibitors of Plasmodium falciparum proliferation (AID 504749; also: nearly all actives have a fitted effect of over 60% in size)). Settings: P. falciparum in erythrocytes, SYBR Green DNA, 72 h; series mostly up to 28.7 µM.
In short: (§1)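 P. falciparum-infected erythrocytes (0.3% parasitemia, 2.5% hematocrit) incubated with compound 72 h at 37 C, 5% CO2. Parasite DNA detected by SYBR Green after lysis, overnight at room temperature; normalised to 0.29 uM artemisinin and DMSO.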
Potency is read from the fitted curve at half-maximal effect.

**Q.** How did the Potency turn out when COc1ccc(OC)c(C(O)C(C)N)c1 (stereo not drawn) was run?
**A.** inactive

**Q.** How did the Potency turn out when CCON=O was run?
**A.** inactive

**Q.** How did the Potency turn out when CCCCCl was run?
**A.** inactive

**Q.** For COC([CH2][Hg])CNC(=O)c1ccccc1OCC(=O)O (stereo not drawn), which Potency is on record?
**A.** inactive

**Q.** Which Potency does the source give for CC(C)(O)C1C2OC(=O)C1C1(O)CC3OC34C(=O)OC2C14C (stereo not drawn) here?
**A.** inactive

**Q.** For C[CH2][Hg][S]c1ccccc1C(=O)O, which Potency is on record?
**A.** 2 µM (active)

**Q.** O=C1C2CC=CCC2C(=O)N1SC(Cl)(Cl)Cl (stereo not drawn) was tested. Which Potency did it give?
**A.** inactive

**Q.** For N#CN, which Potency is on record?
**A.** inactive

**Q.** Which Potency does the source give for O=C1CCCCC1CN1CCCCC1 (stereo not drawn) here?
**A.** inactive

**Q.** CN1C2CCC1CC(OC(c1ccccc1)c1ccc(Cl)cc1)C2 (stereo not drawn) was tested. Which Potency did it give?
**A.** 11.2 µM (active)

**Q.** With COC1=CC=C2[C@H]3Cc4ccc(OC)c5c4[C@@]2(CCN3C)[C@H]1O5 as the compound, how does the Potency read?
**A.** inactive

**Q.** How did the Potency turn out when S=C=S was run?
**A.** inactive

**Q.** With O=[N+]([O-])C(Br)(CO)CO as the compound, how does the Potency read?
**A.** inactive

**Q.** COc1ccc2c3c1O[C@H]1C(=O)CC[C@H]4[C@@H](C2)N(C)CC[C@]314 was tested. Which Potency did it give?
**A.** inactive

**Q.** How did the Potency turn out when CC(=O)O[C@H]1CC[C@H]2[C@@H]3CCC4=CC(=O)CCC4=C3C=C[C@]12C was run?
**A.** inactive

**Q.** How did the Potency turn out when CCCCCCCCOC(=O)c1ccccc1C(=O)OCCCCCCCC was run?
**A.** inactive

**Q.** For O=C1CCO1, which Potency is on record?
**A.** inactive

**Q.** For O=C(CS(=O)C(c1ccccc1)c1ccccc1)NO (stereo not drawn), which Potency is on record?
**A.** inactive

**Q.** With C=CCN1CC[C@]23c4c5ccc(O)c4O[C@H]2[C@@H](O)C=C[C@H]3[C@H]1C5 as the compound, how does the Potency read?
**A.** inactive

**Q.** O=c1[nH]cc(N(CCCl)CCCl)c(=O)[nH]1 was tested. Which Potency did it give?
**A.** inactive

**Q.** C/C(=C\c1csc(C)n1)[C@@H]1C[C@@H]2O[C@]2(C)CCC[C@H](C)[C@H](O)[C@@H](C)C(=O)C(C)(C)[C@@H](O)CC(=O)O1 was tested. Which Potency did it give?
**A.** 0.0032 µM (active)

**Q.** Which Potency does the source give for CCC(N)Cc1c[nH]c2ccccc12 (stereo not drawn) here?
**A.** inactive

**Q.** Which Potency does the source give for C#CC(C)(O)CC (stereo not drawn) here?
**A.** inactive

**Q.** How did the Potency turn out when CCCCNCC(O)c1ccc(O)cc1 (stereo not drawn) was run?
**A.** inactive

**Q.** For O[C@H]1[C@H]2[C@H](O)CCCN2C[C@H]1O, which Potency is on record?
**A.** inactive

**Q.** Which Potency does the source give for C=CCN1CCC23c4c5ccc(O)c4O[C@H]2C(=O)CC[C@@]3(O)C1C5 (stereo partly drawn) here?
**A.** inactive

**Q.** Which Potency does the source give for CC(=O)OO here?
**A.** inactive

**Q.** How did the Potency turn out when CCCC(=O)OC(C(Cl)(Cl)Cl)P(=O)(OC)OC (stereo not drawn) was run?
**A.** inactive

**Q.** [N-]=[N+]=CC(=O)OCC(N)C(=O)O (stereo not drawn) was tested. Which Potency did it give?
**A.** inactive

**Q.** CC(C)CCON=O was tested. Which Potency did it give?
**A.** inactive

**Q.** Which Potency does the source give for CC(C)(C)c1cc(O)ccc1O here?
**A.** 8.91 µM (active)

**Q.** With COCC(C)N(C(=O)CCl)c1c(C)csc1C (stereo not drawn) as the compound, how does the Potency read?
**A.** inactive

**Q.** Which Potency does the source give for C[N+]1(C)CCCCC1COC(=O)C(O)(c1ccccc1)c1ccccc1 (stereo not drawn) here?
**A.** inactive

**Q.** With CCC1(c2ccccc2)C(=O)NC(=O)NC1=O as the compound, how does the Potency read?
**A.** inactive

**Q.** C[N+]1(C)C2CCC1CC(OC(=O)c1c[nH]c3ccccc13)C2 (stereo not drawn) was tested. Which Potency did it give?
**A.** inactive

**Q.** Which Potency does the source give for O=S(=O)(O)c1cc(O)ccc1O here?
**A.** inactive

**Q.** With FC(F)OC(F)(F)C(F)Cl (stereo not drawn) as the compound, how does the Potency read?
**A.** inactive

**Q.** With CNC1(c2ccccc2Cl)CCCCC1=O (stereo not drawn) as the compound, how does the Potency read?
**A.** inactive

**Q.** For c1ccc2sc(SNC3CCCCC3)nc2c1, which Potency is on record?
**A.** inactive

These compounds were tested on DIV14 in the same assay as above. Settings: P. falciparum in erythrocytes, SYBR Green DNA, 72 h; series mostly up to 28.7 µM.
In short: as §1

**Q.** Which Potency does the source give for COc1ccc(OC)c(C(O)C(C)N)c1 (stereo not drawn) here?
**A.** inactive

**Q.** With CCON=O as the compound, how does the Potency read?
**A.** inactive

**Q.** For CCCCCl, which Potency is on record?
**A.** inactive

**Q.** For COC([CH2][Hg])CNC(=O)c1ccccc1OCC(=O)O (stereo not drawn), which Potency is on record?
**A.** inactive

**Q.** CC(C)(O)C1C2OC(=O)C1C1(O)CC3OC34C(=O)OC2C14C (stereo not drawn) was tested. Which Potency did it give?
**A.** inactive

**Q.** For C[CH2][Hg][S]c1ccccc1C(=O)O, which Potency is on record?
**A.** 1.9 µM (active)

**Q.** With O=C1C2CC=CCC2C(=O)N1SC(Cl)(Cl)Cl (stereo not drawn) as the compound, how does the Potency read?
**A.** inactive

**Q.** With N#CN as the compound, how does the Potency read?
**A.** inactive

**Q.** How did the Potency turn out when O=C1CCCCC1CN1CCCCC1 (stereo not drawn) was run?
**A.** inactive

**Q.** Which Potency does the source give for CN1C2CCC1CC(OC(c1ccccc1)c1ccc(Cl)cc1)C2 (stereo not drawn) here?
**A.** 7.57 µM (active)

**Q.** COC1=CC=C2[C@H]3Cc4ccc(OC)c5c4[C@@]2(CCN3C)[C@H]1O5 was tested. Which Potency did it give?
**A.** inactive

**Q.** How did the Potency turn out when S=C=S was run?
**A.** inactive

**Q.** How did the Potency turn out when O=[N+]([O-])C(Br)(CO)CO was run?
**A.** inactive

**Q.** With COc1ccc2c3c1O[C@H]1C(=O)CC[C@H]4[C@@H](C2)N(C)CC[C@]314 as the compound, how does the Potency read?
**A.** inactive

**Q.** With CC(=O)O[C@H]1CC[C@H]2[C@@H]3CCC4=CC(=O)CCC4=C3C=C[C@]12C as the compound, how does the Potency read?
**A.** inactive

**Q.** Which Potency does the source give for CCCCCCCCOC(=O)c1ccccc1C(=O)OCCCCCCCC here?
**A.** inactive

**Q.** With O=C1CCO1 as the compound, how does the Potency read?
**A.** inactive

**Q.** With O=C(CS(=O)C(c1ccccc1)c1ccccc1)NO (stereo not drawn) as the compound, how does the Potency read?
**A.** inactive

**Q.** C=CCN1CC[C@]23c4c5ccc(O)c4O[C@H]2[C@@H](O)C=C[C@H]3[C@H]1C5 was tested. Which Potency did it give?
**A.** inactive

**Q.** O=c1[nH]cc(N(CCCl)CCCl)c(=O)[nH]1 was tested. Which Potency did it give?
**A.** inactive

**Q.** With C/C(=C\c1csc(C)n1)[C@@H]1C[C@@H]2O[C@]2(C)CCC[C@H](C)[C@H](O)[C@@H](C)C(=O)C(C)(C)[C@@H](O)CC(=O)O1 as the compound, how does the Potency read?
**A.** 0.0034 µM (active)

**Q.** CCC(N)Cc1c[nH]c2ccccc12 (stereo not drawn) was tested. Which Potency did it give?
**A.** inactive

**Q.** With C#CC(C)(O)CC (stereo not drawn) as the compound, how does the Potency read?
**A.** inactive

**Q.** How did the Potency turn out when CCCCNCC(O)c1ccc(O)cc1 (stereo not drawn) was run?
**A.** inactive

**Q.** O[C@H]1[C@H]2[C@H](O)CCCN2C[C@H]1O was tested. Which Potency did it give?
**A.** inactive

**Q.** How did the Potency turn out when C=CCN1CCC23c4c5ccc(O)c4O[C@H]2C(=O)CC[C@@]3(O)C1C5 (stereo partly drawn) was run?
**A.** inactive

**Q.** With CC(=O)OO as the compound, how does the Potency read?
**A.** inactive

**Q.** Which Potency does the source give for CCCC(=O)OC(C(Cl)(Cl)Cl)P(=O)(OC)OC (stereo not drawn) here?
**A.** inactive

**Q.** [N-]=[N+]=CC(=O)OCC(N)C(=O)O (stereo not drawn) was tested. Which Potency did it give?
**A.** inactive

**Q.** CC(C)CCON=O was tested. Which Potency did it give?
**A.** inactive

**Q.** Which Potency does the source give for CC(C)(C)c1cc(O)ccc1O here?
**A.** 6.01 µM (active) and 12 µM (active)

**Q.** Which Potency does the source give for COCC(C)N(C(=O)CCl)c1c(C)csc1C (stereo not drawn) here?
**A.** inactive

**Q.** For C[N+]1(C)CCCCC1COC(=O)C(O)(c1ccccc1)c1ccccc1 (stereo not drawn), which Potency is on record?
**A.** inactive

**Q.** Which Potency does the source give for CCC1(c2ccccc2)C(=O)NC(=O)NC1=O here?
**A.** inactive

**Q.** How did the Potency turn out when C[N+]1(C)C2CCC1CC(OC(=O)c1c[nH]c3ccccc13)C2 (stereo not drawn) was run?
**A.** inactive

**Q.** O=S(=O)(O)c1cc(O)ccc1O was tested. Which Potency did it give?
**A.** inactive

**Q.** For FC(F)OC(F)(F)C(F)Cl (stereo not drawn), which Potency is on record?
**A.** inactive

**Q.** For CNC1(c2ccccc2Cl)CCCCC1=O (stereo not drawn), which Potency is on record?
**A.** 9.53 µM (active) and inactive

**Q.** With c1ccc2sc(SNC3CCCCC3)nc2c1 as the compound, how does the Potency read?
**A.** inactive
